The text below walks through data of PubChem BioAssay (NCATS).

Values joined by “and” are separate entries in the source; they are usually repeats but may differ in a detail not shown here. Identical values can stand only once. Records with an inconclusive call do not appear. Unmarked numbers belong to inactive results. Active and inactive are the calls of the source. Calls follow the shape of the dose curve; as a rule, active = well fitted activation curve with a large enough effect; inconclusive = small, poorly fitted or top-dose-only effect; inactive = no such curve, though single readings can be large or run the other way.
Potency is read from the fitted curve at half-maximal effect.

In the assay the target is Cellular tumor antigen p53 (Homo sapiens) (UniProt P04637). In words: Primary qHTS for small molecule compounds that upregulate eGFP-tagged delta133p53alpha (in N-terminal) cells. (AID 2060322). Also: nearly all actives have a fitted effect of over 75% in size.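 As to activation: cells pre-induced with doxycycline then dosed without doxycycline; series mostly up to about 56 µM; 0% = DMSO vehicle and 100% = reference activator.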 Particulars: NCI-H358 eGFP-delta133p53alpha fluorescence, 24 h; activation: hits give high values. In short, it runs like this: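 NCI-H358 cells pre-induced 24 h with 10 ng/ml doxycycline for eGFP-delta133p53alpha, plated dox-free and exposed 24 h at 37C to titrated compounds. Fixed, Hoechst-stained; gated GFP peak intensity by laser scanning cytometry, normalized to DMSO (0%) and 57.5 uM 5-azacytidine (100%).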
Sequence of Cellular tumor antigen p53 (Homo sapiens) (P04637 whole entry, looked up): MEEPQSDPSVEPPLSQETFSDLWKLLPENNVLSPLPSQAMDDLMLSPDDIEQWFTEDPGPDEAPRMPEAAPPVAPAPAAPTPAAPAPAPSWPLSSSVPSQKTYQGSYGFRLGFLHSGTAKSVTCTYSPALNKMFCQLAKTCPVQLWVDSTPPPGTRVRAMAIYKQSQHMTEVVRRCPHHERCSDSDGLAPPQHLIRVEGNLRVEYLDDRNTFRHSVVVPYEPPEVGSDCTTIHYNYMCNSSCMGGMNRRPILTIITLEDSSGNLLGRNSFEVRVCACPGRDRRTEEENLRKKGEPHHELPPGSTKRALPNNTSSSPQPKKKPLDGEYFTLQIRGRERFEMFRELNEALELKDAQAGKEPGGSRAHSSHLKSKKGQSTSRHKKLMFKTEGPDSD
A general note: Quantitative high-throughput screening tests each substance at several concentrations.
In the case of `CCCCNC(=O)NS(=O)(=O)c1ccc(N)cc1`, the activation is -14.2%.
`Cc1onc(-c2ccccc2)c1C(=O)N[C@@H]1C(=O)N2[C@@H](C(=O)O)C(C)(C)S[C@@H]12`: the activation is -7.66%.
On to `CCc1cc(Cl)c(OC)c(C(=O)NC[C@@H]2CCCN2CC)c1O`, for which the activation was 13.4%.
The same measure, in the same setting: to `O=C1NC(c2ccccc2)(c2ccccc2)C(=O)N1COP(=O)(O)O` belongs -11.9%.
On to `COCCCCC(=NOCCN)c1ccc(C(F)(F)F)cc1`, for which the activation is 8.31%.
As for `CCCCN(CCCC)C(C(N)=O)c1ccc(OC)cc1` (stereo not given), the activation is 20.9%.
The same measure, in the same setting: to `COc1ccc2c(c1)CCCC2=O` belongs 18.6%.
Regarding `CCC(C(=O)OCCN1CCOC(c2ccccc2)C1C)c1ccccc1` (stereo not given), the activation was -7.53%.
The same measure, in the same setting: the value for `NC1CCN(c2cccc(Cl)n2)CC1` was -10.7%; that for `CCOC(=O)N[C@@H]1CC[C@@H]2[C@@H](C1)C[C@H]1C(=O)O[C@H](C)[C@H]1[C@@H]2C=Cc1ccc(-c2cccc(F)c2)cn1` was 8.14%; that for `COc1cc(C(=O)NCCCCCC(=O)O)cc(OC)c1OC` was -9.6%.
The same measure, in the same setting: to `CCCCc1nc(Cl)c(CO)n1Cc1ccc(-c2ccccc2-c2nn[nH]n2)cc1` belongs -19.2%.
As to `Nc1ccc(S(=O)(=O)c2ccc(N)cc2)cc1`, the activation is 7.53%.
On the same count and under the same terms, to `COC1=C(OC)C(=O)C(CC=C(C)CCC=C(C)CCC=C(C)CCC=C(C)CCC=C(C)CCC=C(C)CCC=C(C)CCC=C(C)CCC=C(C)CCC=C(C)C)=C(C)C1=O` belongs 0.831%; to `[O-][n+]1cccc(/C(Cl)=N/OC[C@@H](O)CN2CCCCC2)c1`, -6.69%; to `CCCOC(=O)c1ccc(O)cc1`, -10%.
Take `CCCCC1C(=O)N(c2ccccc2)N(c2ccc(O)cc2)C1=O` (stereo not given): the Potency was 4.37 µM (active).
In the case of `NC(=O)c1ncn([C@@H]2O[C@H](CO)[C@@H](O)[C@@H]2O)n1`, the activation is -6.05%.
For `COc1cc(C=CC(=O)O)ccc1O`, the activation is -12.5%.
Turning to `CCCCCCOc1ccccc1C(N)=O`, the activation was 8.47%.
On the same count and under the same terms, the value for `O=C(O)Cc1cccc2ccccc12` was 1.67% and -33.3%.
Same read-out and setting: the value for `CCOC(=O)/C=C(C)/C=C/C=C(C)/C=C/c1c(C)cc(OC)c(C)c1C` was 9.6%.
On to `N#Cc1cc(NC(=O)C(=O)O)c(Cl)c(NC(=O)C(=O)O)c1`, for which the activation was 0.565%.
On the same count and under the same terms, to `CCOc1ccccc1O[C@H](c1ccccc1)[C@H]1CNCCO1` belongs -13%.
Consider `CCCCCCCCCCCCCCCC[N+](C)(C)CCN(Cc1ccc(OC)cc1)c1ncccn1`, for which the Potency was 34.7 µM (active).
Still for that read-out and setting: to `Nc1c(C(=O)Nc2ccc(F)cc2)sc2nc(-c3cccs3)cc(C(F)(F)F)c12` belongs 1.53 µM (active).
With `CCCCC1=NC2(CCCC2)C(=O)N1Cc1ccc(-c2ccccc2-c2nn[nH]n2)cc1`, the activation was 6.69%.
In the case of `CCC(=O)c1c(O)cc(O)cc1O`, the activation is -1.67%.
The same measure, in the same setting: to `CCOC(=O)[C@H](CCc1ccccc1)N[C@@H](C)C(=O)N1CCCC1C(=O)O` (stereo not given in full) belongs -2.61%; to `OC1(c2ccc(Cl)cc2)CCNCC1`, -8.47%.
On the same count and under the same terms, the value for `CCN(CC)CCOc1ccc(C(O)(Cc2ccc(Cl)cc2)c2ccc(C)cc2)cc1` (stereo not given) was -6.69%; that for `CCCCC/C=C\C/C=C\CCCCCCCC(=O)NC(C)c1ccccc1` (stereo not given) was 0%; that for `C[C@]12CCC(=O)C=C1C=C[C@@H]1[C@@H]2CC[C@@]2(C)[C@H]1CC[C@@]21CCC(=O)O1` was -33.3%.
Consider `Cc1cc(-c2ccccc2)nnc1NCCN1CCOCC1`, for which the activation is 16.4%.
As to `Cc1c(C)n(Cc2ccccc2)c2ccc(C(=O)OCCN(C)C)cc12`, the activation is -0.837%.
For `O=C1OC(OC(=O)c2cccnc2Nc2cccc(C(F)(F)F)c2)c2ccccc21` (stereo not given), the activation is -25.4%.
The same measure, in the same setting: the value for `C[C@H](Cn1cnc2c(N)ncnc21)OCP(=O)(O)O` was 61.4%; that for `CN(CCCN1c2ccccc2CCc2ccccc21)CC(=O)c1ccc(Cl)cc1` was -1.69%; that for `Cc1oc(-c2ccccc2)nc1CCC(=O)c1ccc(CC2SC(=O)NC2=O)cc1` (stereo not given) was -3.95%.
The same measure, in the same setting: to `NC(=O)NNc1ccccc1` belongs 0.565%.
